Laboratory results published in PubChem BioAssay (NCATS).
Activity calls are given as the source filed them. Calls follow the shape of the dose curve; as a rule, active = well fitted inhibition curve with a large enough effect; inconclusive = small, poorly fitted or top-dose-only effect; inactive = flat fitted curve, though single readings scatter. Where a SMILES comes first, the peptide text is derived from it.

What follows are compounds tested on Nanoluciferase (engineered Oplophorus gracilirostris luciferase) (assay: Primary Nanoluciferase (NLuc) qHTS assay for identification of artifact compounds. (AID 1845222;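 also: NLuc secreted into diluted conditioned medium of S16 cells; 0% = DMSO and -100% = no enzyme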)). Conditions: NLuc-conditioned medium, Nano-Glo luminescence, 5 min; series mostly up to 54.1 µM; activity, negative = inhibition: at the top concentration.
How it was run: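 Using secreted nanoluciferase in S16 culture medium (0.22 um filtered, 1:55 dilution), compounds were preincubated 15 min at RT. Signal was generated with Nano-Glo reagent (1:100) over 5 min.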

Structure (SMILES)	activity, negative = inhibition
Cc1onc(-c2c(Cl)cccc2Cl)c1CC(=O)NCc1ccc(OCC(F)(F)F)nc1	2.33% (inactive)
COc1ccc2c(c1)C=C1Cn3c-2c(C2CCCCC2)c2ccc(cc23)C(=O)NS(=O)(=O)N(C)CCOCCN(C)C1=O	-1.63% (inactive)
COc1ccc(CC(NC(C)=O)C(=O)O)cc1 (stereo unspecified)	-7.81% (inactive)
CC(=O)OC/C(=C/C(=O)O)CC[C@@H]1C(CO)=CC[C@@H]2C(C)(C)CCC[C@@]12C	-18.6% (inactive)
C/C=C(\C)C(=O)OC[C@H]1O[C@@H](O[C@H]2[C@@H](O[C@H]3O[C@H](COC(=O)/C(C)=C/C)[C@@H](O)[C@H](O)[C@H]3O[C@@H]3O[C@H](CO)[C@@H](O)[C@H](OC(=O)/C(C)=C/C)[C@H]3O)O[C@H](COC(=O)/C(C)=C/C)[C@@H](O)[C@@H]2O)[C@H](O)[C@@H](O)[C@@H]1O	-1.03% [at 11.6 µM] (inactive)
CC(=O)O[C@@H](C[C@@H]1C=C(C)C(=O)O1)[C@H](C)[C@H]1CCC2[C@@]3(C)CC[C@H](O[C@@H]4O[C@H](CO)[C@@H](O)[C@H](O)[C@H]4O[C@@H]4O[C@@H](C)[C@H](O)[C@@H](O)[C@H]4O)C(C)(C)C3CC[C@@]2(C)[C@@]12COC(=O)C2 (stereo partly specified)	-4.12% [at 11.6 µM] (inactive)
COc1cc(C(=O)OCC2=CCC3C(C(=O)O)=COC(O[C@@H]4O[C@H](CO)[C@@H](O)[C@H](O)[C@H]4O)C23)ccc1O (stereo partly specified)	3.1% [at 25.7 µM] (inactive)
C=CC(C)(O)CC/C=C(\C)C1CC=C(C)C(=O)O1 (stereo unspecified)	-4.79% (inactive)
CCN=C1N[C@@H]2[C@@H](O)[C@H](O)[C@@H](CO)O[C@@H]2S1	-12.2% (inactive)
C/C=C1/[C@H](O[C@@H]2O[C@H](CO)[C@@H](O)[C@H](O)[C@H]2O)OC=C(C(=O)OC)[C@H]1CC(=O)OCCc1ccc(OC(=O)C[C@@H]2C(C(=O)OC)=CO[C@@H](O[C@@H]3O[C@H](CO)[C@@H](O)[C@H](O)[C@H]3O)/C2=C/C)cc1	2.4% [at 11.6 µM] (inactive)
C=C1CC[C@@]2(OC1)O[C@H]1CC3[C@@H]4CC=C5C[C@@H](O)C[C@@H](O[C@@H]6OC[C@H](O)[C@H](O)[C@H]6O[C@@H]6O[C@@H](C)[C@H](O)[C@@H](O)[C@H]6O)[C@]5(C)C4CC[C@]3(C)[C@H]1[C@@H]2C (stereo partly specified)	-0.867% [at 25.7 µM] (inactive)
C=C1CC2C(C)(CCC(=O)O)C(C(C)(C)O)CCC2(C)C2(C(=O)OC)C(=O)C(C)(O)C(=O)C12C (stereo unspecified)	-2.98% [at 25.7 µM] (inactive)
CC1(C)C=Cc2c(ccc3c2[N+]([O-])=C2C3(O)CC34NC(=O)C5(CCCN5C3=O)CC4C2(C)C)O1 (stereo unspecified)	0.394% [at 25.7 µM] (inactive)
CC1OC(O[C@@H]2[C@@H](O)[C@H](OC(=O)[C@]34CCC(C)(C)C[C@H]3C3=CCC5[C@@]6(C)CC[C@H](O[C@@H]7O[C@H](C(=O)O)[C@@H](O)[C@H](O[C@@H]8OC[C@@H](O)[C@H](O)[C@H]8O)[C@H]7O[C@@H]7O[C@H](CO)[C@H](O)[C@H](O)[C@H]7O)[C@@](C)(C=O)C6CC[C@@]5(C)[C@]3(C)C[C@H]4O)O[C@H](C)[C@@H]2OC2OC(C)C(OC3OCC(O)C(O)C3O)C(O)C2O)C(O)C(O)C1O (stereo partly specified)	2.13% [at 11.6 µM] (inactive)
C[C@@H]1CCC2C(C)(C)[C@H](O)[C@H](O)C[C@]2(C)[C@@]12Cc1c(O)cc3c(c1O2)CN(CCCC(=O)O)C3=O (stereo partly specified)	-0.794% [at 25.7 µM] (inactive)
O=C(O)C(Cc1ccccc1)NC(=O)C1CCCN1 (stereo not drawn) (H-Pro-Phe-OH; configuration not given here)	1.53% (inactive)

Structure (SMILES)	activity, negative = inhibition
CC1(C)CC[C@]2(C(=O)O[C@@H]3O[C@H](CO)[C@@H](O)[C@H](O)[C@H]3O)CC[C@]3(C)C(=CCC4[C@@]5(C)CC[C@H](OC6OC(C(=O)O)C(OC7OC(CO)C(O)C(O)C7O)C(O)C6O)C(C)(C)C5CC[C@]43C)C2C1 (stereo partly specified)	0% [at 11.6 µM] (inactive)
CCCC1=CC2=C(CO1)C(=O)C(C)(O)C(OC(=O)c1c(C)cc(OC)cc1O)C2 (stereo unspecified)	0.717% [at 25.7 µM] (inactive)
C=C1C(=O)OC[C@H]2C(C(=O)O)=CC3CC(C)(C)C[C@@]132 (stereo partly specified)	-1.02% (inactive)
CC1=C[C@@H]2[C@H]3[C@@H]4O[C@@](C)(CC[C@H]4O)[C@H]3CC(=O)[C@]23C(=O)N[C@@H](CC(C)C)[C@@H]3[C@@H]1C	2.5% (inactive)
Cc1c(C)c(NCC(=O)N(C)C2CCN(Cc3ccc(C(N)=O)cc3)CC2)c(C)c(C)c1N	2.98% (inactive)
C[C@@H]1O[C@@H](O[C@H]2[C@H](OC(=O)[C@]34CCC(C)(C)C[C@H]3C3=CCC5[C@@]6(C)CC[C@H](O[C@@H]7O[C@H](CO[C@@H]8OC[C@H](O)[C@H](O)[C@H]8O)[C@@H](O)[C@H](O)[C@H]7O)C(C)(C)C6CC[C@@]5(C)[C@]3(C)C[C@H]4O)OC[C@@H](O)[C@@H]2O)[C@H](O)[C@H](O[C@@H]2OC[C@](O)(CO)[C@H]2O)[C@H]1O[C@@H]1OC[C@H](O)[C@H](O[C@@H]2OC[C@@H](O)[C@H](O)[C@H]2O)[C@H]1O (stereo partly specified)	0.577% [at 11.6 µM] (inactive)
CCC(C)/C=C(C)/C=C/C1=CC2=C(Cl)C(=O)C(C)(OC(C)=O)C(=O)C2=CN1CCCCC(N)C(=O)O (stereo unspecified)	-10.7% [at 25.7 µM] (inactive)
CC1CC=C2C1CC1(O)C(=O)CC2(C)C1(C)CO (stereo unspecified)	-7.87% (inactive)
C/C=C/C=C/[C@@H]1O[C@](O)([C@H](CC)C(=O)NC/C=C/C=C(\C)[C@@H](OC)[C@@H](C)[C@@H]2O[C@H](/C=C/C=C/C=C(\C)C(=O)c3c(O)ccn(C)c3=O)[C@H](O)[C@@H]2O)[C@H](O)[C@H](O)C1(C)C	-0.199% [at 11.6 µM] (inactive)
C[C@@H]1C[C@H]2OC(=O)[C@@]3(C)CCC[C@](C)(C23)[C@@]1(O)CCC1=CC(=O)OC1O (stereo partly specified)	4.64% (inactive)
CC(C)=CC[C@H]1O[C@]2(O)C([C@H]3CCC4[C@@]5(C)CC[C@H](O[C@@H]6O[C@H](CO)[C@H](O)[C@H](O[C@@H]7O[C@H](CO)[C@@H](O)[C@H](O)[C@H]7O)[C@H]6O[C@@H]6O[C@@H](C)[C@H](O)[C@@H](O)[C@H]6O)C(C)(C)C5CC[C@@]4(C)[C@]3(C)[C@H]2O)[C@@]1(C)O (stereo partly specified)	-2.88% [at 11.6 µM] (inactive)
C=C1C2(C)CC3C4(C)OC(C5OC56C4=CC(=O)OC6(C)C)C3(C)C13C(=O)OC(C)C3(O)C2=O (stereo unspecified)	0% [at 25.7 µM] (inactive)
C=C1CC23CC(=O)C4C(CO)(CO)CCCC4(C)C2CCC1C3 (stereo unspecified)	-0.579% (inactive)
COC(=O)[C@H](c1ccccc1Cl)N1CCC2SC(=O)C=C2C1 (stereo partly specified)	-11.2% (inactive)
Cc1ccc([C@@H]2CC=C(C(=O)O)[C@H](c3ccc(C(C)(C)C)cc3)N2S(=O)(=O)c2ccc(C)cc2)cc1	0% (inactive)
